HT1080 IDH1KD tx: qHTS for induction of synthetic lethality in tumor cells producing 2HG: qHTS for the HT-1080-IDH1KD cell line; HT-1080 IDH1 knockdown viability, ATP luminescence, 48 h; Potency, µM (highest dose often 46.1 µM), inactives show at the highest dose activity, negative = toxicity, usual class: cytotoxic; actives 2% (n = 360,000); AID 686971, 2013;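 further: 0% = DMSO wells and -100% = cell-free medium wells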
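IDH1KD HT-1080 cells, 750/well, RPMI + 5% FBS; compound pinned after 2 h settling; 48 h, 37 °C; CellTiter-Glo luminescence; % activity normalised to DMSO and no-cell wells; curves fitted, classed by r2 and efficacy.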
TGFb inhibitor: qHTS for Inhibitors of TGF-b | HepG2 CAGA-GFP TGF-b/SMAD3 reporter, GFP fluorescence, 18 h; TGF-beta stimulated, 500 pg/mL final | Potency, µM (doses to about 46.1 µM), for inactives: at the top dose activity, negative = inhibition, most hits filed as inhibitors | actives 1.2% (n = 410,000); further: on the % scale 0 is the no-effect control and ±100 the full control effect; nearly all actives have a fitted effect of over 65% in size
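Read-out: total well GFP (ex488/em500-530) summed from mean per-cell fluorescence. Cells: HEPG2 CAGA-GFP, 1% FBS DMEM, 18 h at 37 degrees C with 500 pg/mL final TGF-beta. Unstimulated wells served as the full-inhibition control; stimulated DMSO wells = 0%.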
DT40 TDP1 no CPT: qHTS for Inhibitors of human tyrosyl-DNA phosphodiesterase 1 (TDP1): qHTS in cells in absence of CPT | actives 15% (n = 420,000) | Potency, µM (series often up to 46.2 µM), for the others: at the highest dose activity change, negative = growth inhibition, actives largely listed as inhibitors | AID 686978, 2013 | DT40 Tdp1-/- hTDP1 cells, no CPT, ATP luminescence, 48 h; further: on the % scale 0 is the no-effect control and ±100 the full control effect; nearly all actives have a fitted effect of over 55% in size
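Cells were dispensed at 400 per well, compounds added by pin tool, plates incubated ≥48 hr at 37 °C, then CellTiter-Glo added for 30 min at room temperature before luminescence reading. Line: DT40 Tdp1-/- complemented with hTDP1; camptothecin omitted.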
DT40 TDP1 CPT: qHTS for Inhibitors of human tyrosyl-DNA phosphodiesterase 1 (TDP1): qHTS in cells in presence of CPT | chicken DT40 Tdp1-/-;hTDP1 cells + 20 nM CPT, ATP luminescence, 48 h | Potency, µM (top dose mostly 46.2 µM), without a hit: top-dose activity change, negative = growth inhibition, hits mostly inhibitors | actives 12% (n = 420,000) | AID 686979, 2013; further: on the % scale 0 is the no-effect control and ±100 the full control effect; nearly all actives have a fitted effect of over 55% in size
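Chicken DT40 Tdp1-/- cells stably complemented with human TDP1 were seeded at 400 cells/well in medium containing 20 nM camptothecin, exposed to pin-transferred compounds, and grown at 37 °C for at least 48 hr. Viability was read as ATP luminescence.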
HT1080-NT tox: qHTS for induction of synthetic lethality in tumor cells producing 2HG: qHTS for the HT-1080-NT fibrosarcoma cell line | Potency, µM (top dose mostly 46.1 µM), for inactives: at the top dose activity, negative = less viability, usual class: cytotoxic | HT-1080-NT fibrosarcoma viability, CellTiter-Glo ATP luminescence, 48 h | actives 1.6% (n = 360,000) | AID 686970, 2013;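 further: NT is the 2HG producing partner of a matched IDH1 knockdown line; 0% = DMSO-treated cells and -100% = media-only wells without cells; nearly all actives have a fitted effect of over 55% in size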
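HT-1080-NT; 750 cells/well; 5% FBS RPMI; 48 h compound, 37 degrees C; CellTiter-Glo luminescence; curve fitting and curve-class assignment.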
HepG2 tox: qHTS for Inhibitors of TGF-b: Cytotox Counterscreen | AID 588856, 2011 | Potency, µM (series often up to 46.1 µM), inactives show at the top dose activity change, negative = cytotoxicity, actives largely listed as cytotoxic | actives 0.76% (n = 410,000) | HepG2 CAGA-GFP viability, ATP luminescence, 18 h
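HepG2 CAGA-GFP cells (1000/well, DMEM with 1% FBS) received compound, then TGF-beta at 500 pg/mL final, and were incubated 18 hours at 37 degrees C. Viability was read by CellTiter-Glo luminescence. Media-only wells were set as complete cell-killing and DMSO as no toxicity.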
Starred values were filed as active, the others as inactive; ? = inconclusive; · = no result given; [ ] = dose if it differs, or a comment. In the library only some 17% were active in any assay of this set; here they are far more common. The call rests on the fitted dose curve; in most records, active means well fitted curve in the direction sought with a large enough effect; inconclusive means small, poorly fitted or top-dose-only effect, or another doubt; inactive means no such curve, though single readings can be large; an effect the other way counts as inactive or inconclusive. Potency means the concentration at half of the fitted maximal effect.

SMILES	HT1080 IDH1KD tx	TGFb inhibitor	DT40 TDP1 no CPT	DT40 TDP1 CPT	HT1080-NT tox	HepG2 tox
O=C(C[C@@H]1C=C[C@@H](NC(=O)c2cccnc2)[C@@H](CO)O1)NCc1ccncn1	18%	·	1%	10%	16%	·
COc1ccc(C(=O)N2CCN(c3ccc(C)cc3)CC2)cc1OC	1%	-7%	?	?	-3%	-47%
CCOc1ccc(CONS(=O)(=O)c2ccc(NC(C)=O)cc2)cc1Cl	-17%	?	9.2µM*	?	-7%	-25%
O=C(N/N=C/c1ccccc1F)c1ccccc1OCc1ccccc1	-2%	28%	21µM*	?	-13%	9%
COc1cccc(CN2CCN(C(=O)c3ccco3)CC2)c1OC	-8%	-20%	-26%	-2%	9%	0%
Cc1ccc(C(=O)N(Cc2ccco2)Cc2sccc2C)cc1	·	?	23µM*	21µM*	·	-16%
Cc1ccc(NC(=O)c2cn3c4c(ccc(Cl)c4c2=O)OC(C)C3)c(C)c1 (stereo unspecified)	·	0%	-26%	-19%	·	0%
O=C(Nc1ccc(Oc2ccccc2)cc1)c1ccc2sc([C@H]3C[C@H](O)[C@@H](CO)O3)nc2c1	2.6µM*	-1%	21µM*	?	7.3µM*	-28%
COc1ccc(/C=N/NC(=O)c2cc3c(OC)ccc(OC)c3[nH]2)cc1O	0.41µM*	?	0.21µM*	0.37µM*	2.3µM*	-58%
O=C(NCc1ccccc1F)C1CCN(c2nnc(-n3cccc3)s2)CC1	·	-5%	?	?	·	-15%
COc1ccccc1CCn1cnc(-c2ccc(OC)c(OC)c2)c1C(C)C	?	·	5.8µM*	8.2µM*	23µM*	·
COCCCN(C(=O)c1ccccc1)c1nc(-c2ccc(OC)cc2)cs1	-9%	-4%	16µM*	18µM*	-2%	-23%
COc1ccc(Nc2nc3c(S(=O)(=O)c4ccccc4)nnn3c3ccc(Cl)cc23)cc1OC	·	?	0%	0%	·	-25%
CCCCC1CCC(C(=O)N(C)CC(=O)Nc2cccc(OC)c2)CC1 (stereo unspecified)	-3%	-27%	?	-7%	0%	4%
O=c1cc(-c2ccsc2)oc2cc(-c3ccc4c(c3)OCO4)ccc12	14%	14%	?	18µM*	9%	16%
COc1cc(-c2cnc3c(NC=O)cc(-c4ccc(S(C)(=O)=O)cc4)cn23)cc(OC)c1OC	?	2%	18µM*	16µM*	?	-12%
COc1ccc(NC(=O)c2cccc(-n3c(C)ccc3C)c2)c(OC)c1	-26%	-9%	26µM*	?	-16%	-20%
O=C(c1csc2c1CCCC2)N1CCN(c2cccc(C(F)(F)F)c2)CC1	-21%	-14%	15µM*	?	-4%	-22%
CCn1c2nc(SCCN3CCOCC3)nnc2c2cc(C)cc(C)c21	-25%	?	?	16µM*	-22%	-12%
CCOC(=O)C(C)Sc1nnc2cc(C)c3ccccc3n12 (stereo unspecified)	·	-9%	?	?	·	-5%
COc1cccc(CNC(=O)c2c3c(nc4ccccc24)C(=O)N(C2CCCCC2)C3)c1	·	2%	21µM*	13µM*	·	-4%
CCC(=NC)C1=C(O)CC(c2ccccc2)CC1=O (stereo unspecified)	6%	5%	-16%	4%	0%	13%
Cc1ccc(Nc2c(-c3ccc(N4CCOCC4)cc3)nc3ccc(Cl)cn23)cc1	·	5%	-21%	-20%	·	-17%
COc1ccc(C)cc1NC(=O)Cc1c(C(=O)O)c(C)cn1C	·	-11%	-2%	9%	·	-3%
CCN1C(=NCc2cccc(Cl)c2)N[C@@H](c2cccc(F)c2)C(C(=O)OC)=C1C	-12%	?	18µM*	?	-22%	-102%
SMILES	HT1080 IDH1KD tx	TGFb inhibitor	DT40 TDP1 no CPT	DT40 TDP1 CPT	HT1080-NT tox	HepG2 tox
CC(CC(=O)Nc1ccc2c(c1)c(=O)n(C)n2-c1cccs1)c1ccccc1 (stereo unspecified)	4.1µM*	8%	12µM*	13µM*	?	-5%
COc1ccccc1NC(=O)CSc1ncc2c(n1)-c1ccccc1N(Cc1ccccc1C)S2(=O)=O	·	12%	?	?	·	7%
CO/N=C/c1ccc(Oc2ccc(C)cc2)c([N+](=O)[O-])c1	-4%	?	21µM*	?	0%	0%
Brc1ccc2c(c1)C(c1ccc(N3CCOCC3)cc1)=NNC(c1cccs1)=N2	-18%	-9%	21µM*	?	-4%	-25%
CCc1cc[n+](C(C(=S)Nc2cccc(C)c2)=C([O-])c2ccc(C)c([N+](=O)[O-])c2)cc1	0%	-9%	·	16µM*	-2%	-3%
CCCn1nnc(NC(=S)NC(=O)c2cccs2)n1	8%	8%	18µM*	21µM*	9%	-2%
Cc1c(CCOC(=O)c2cc([N+](=O)[O-])cc([N+](=O)[O-])c2)sc[n+]1CC(=O)c1ccc(Br)cc1	-21%	?	?	?	-1%	-71%
Cc1ccc(N(CC(=O)N2CCN(c3cccc(C)c3C)CC2)S(=O)(=O)c2c(C)nn(C)c2C)cc1	·	?	9.2µM*	8.2µM*	·	-76%
COc1ccc(S(=O)(=O)N2CCC(C(=O)NC3CCCC3)CC2)cc1C	4%	3%	-14%	8%	-6%	-10%
Cc1ccc(CNCc2ccccc2Cl)cc1	4%	-18%	?	-3%	14%	-42%
CN(C)C1C(=O)c2ccccc2C1=O	?	3%	-4%	11%	?	3%
Cc1ccc(C(=O)NCC(c2ccco2)N2CCc3ccccc3C2)cc1C (stereo unspecified)	0%	-18%	21µM*	18µM*	4%	14%
COc1ccc(C2=NN(CC(=O)NCC(OC)OC)C(=O)CC2)cc1	5%	2%	-7%	-2%	5%	9%

Bioassay records deposited in PubChem by National Center for Advancing Translational Sciences (NCATS).
